According to PubChem BioAssay AID1159580 (chemical genetic matrix, 2015):
About 2,000 (36%) of roughly 5,500 compounds were called active. Not shown: some 18% with an inconclusive outcome. No stated cut-off is given here; in the data, active means normalized growth mostly below about 0.91 (no sharp cut-off); inconclusive means no clear call, values can overlap the other calls; inactive means mostly above about 0.92. Some of the results follow.

Test: chemical genetic growth profiling, strain panel (AID 1159580);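 further: tested at 20 µM; growth read once vehicle control cultures reached saturation at 30 °C; 1 = growth at the plate median or of vehicle wells; lower values mean less growth of the strain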
Conditions: growth OD
[1] = S. cerevisiae deletion strains, locus YAL013W, strain DEP1, active compounds read low
[2] = S. cerevisiae deletion strains, locus YBR021W, strain FUR4, active compounds read low
[3] = S. cerevisiae deletion strains, locus YBR229C, strain ROT2, active compounds read low
[4] = S. cerevisiae deletion strains, locus YCL029C, strain bik1, active compounds read low
[5] = S. cerevisiae deletion strains, locus YDL035C, strain GPR1, active compounds read low
[6] = S. cerevisiae deletion strains, locus YDL074C, strain BRE1, active compounds read low
[7] = S. cerevisiae deletion strains, locus YDL101C, strain DUN1, active compounds read low
[8] = S. cerevisiae deletion strains, locus YDL134C, strain PPH21, active compounds read low
[9] = S. cerevisiae deletion strains, locus YDL192W, strain arf1, active compounds read low
[10] = S. cerevisiae deletion strains, locus YDR101C, strain arx1, active compounds read low
[11] = S. cerevisiae deletion strains, locus YDR150W, strain NUM1, active compounds read low
[12] = S. cerevisiae deletion strains, locus YDR162C, strain NBP2, active compounds read low
[13] = S. cerevisiae deletion strains, locus YDR318W, strain mcm21, active compounds read low
[14] = S. cerevisiae deletion strains, locus YDR388W, active compounds read low
[15] = S. cerevisiae deletion strains, locus YDR502C, strain sam2, active compounds read low
[16] = S. cerevisiae deletion strains, locus YEL061C, strain CIN8, active compounds read low
[17] = S. cerevisiae deletion strains, locus YER110C, active compounds read low
[18] = S. cerevisiae deletion strains, locus YER155C, strain BEM2, active compounds read low
[19] = S. cerevisiae deletion strains, locus YER167W, strain BCK2, active compounds read low
[20] = S. cerevisiae deletion strains, locus YGL078C, strain dbp3, active compounds read low
[21] = S. cerevisiae deletion strains, locus YGL086W, strain mad1, active compounds read low
[22] = S. cerevisiae deletion strains, locus YGL248W, strain PDE1, active compounds read low
[23] = S. cerevisiae deletion strains, locus YGR135W, strain pre9, active compounds read low
[24] = S. cerevisiae deletion strains, locus YGR252W, strain gcn5, active compounds read low
[25] = S. cerevisiae deletion strains, locus YHR030C, strain SLT2, active compounds read low
[26] = S. cerevisiae deletion strains, locus YHR079C, strain IRE1 (second series), active compounds read low
[27] = S. cerevisiae deletion strains, locus YHR094C, strain hxt1, active compounds read low
[28] = S. cerevisiae deletion strains, locus YHR129C, strain ARP1, active compounds read low
[29] = S. cerevisiae deletion strains, locus YHR200W, strain rpn10, active compounds read low
[30] = S. cerevisiae deletion strains, locus YIL066C, strain RNR3, active compounds read low
[31] = S. cerevisiae deletion strains, locus YIL073C, strain SPO22, active compounds read low
[32] = S. cerevisiae deletion strains, locus YIL125W, strain kgd1, active compounds read low
[33] = S. cerevisiae deletion strains, locus YIR030C, strain dcg1, active compounds read low
[34] = S. cerevisiae deletion strains, locus YJL095W, strain BCK1, active compounds read low
[35] = S. cerevisiae deletion strains, locus YJL134W, strain LCB3, active compounds read low
[36] = S. cerevisiae deletion strains, locus YJL168C, strain set2, active compounds read low
[37] = S. cerevisiae deletion strains, locus YJL187C, strain SWE1 (second series), active compounds read low
[38] = S. cerevisiae deletion strains, locus YJR043C, strain POL32, active compounds read low
[39] = S. cerevisiae deletion strains, locus YKL009W, strain mrt4, active compounds read low
[40] = S. cerevisiae deletion strains, locus YKL068W, active compounds read low
[41] = S. cerevisiae deletion strains, locus YKL085W, strain MDH1 (second series), active compounds read low
[42] = S. cerevisiae deletion strains, locus YKL085W, strain MDH1, active compounds read low
[43] = S. cerevisiae deletion strains, locus YKL190W, strain CNB1, active compounds read low
[44] = S. cerevisiae deletion strains, locus YKR001C, strain vps1, active compounds read low
[45] = S. cerevisiae deletion strains, locus YLR039C, strain RIC1, active compounds read low
[46] = S. cerevisiae deletion strains, locus YLR058C, strain SHM2, active compounds read low
[47] = S. cerevisiae deletion strains, locus YLR102C, strain apc9, active compounds read low
[48] = S. cerevisiae deletion strains, locus YLR262C, strain YPT6, active compounds read low
[49] = S. cerevisiae deletion strains, locus YLR268W, strain sec22, active compounds read low
[50] = S. cerevisiae deletion strains, locus YLR330W, strain CHS5, active compounds read low
[51] = S. cerevisiae deletion strains, locus YLR342W, strain FKS1 (second series), active compounds read low
[52] = S. cerevisiae deletion strains, locus YLR371W, strain rom2, active compounds read low
[53] = S. cerevisiae deletion strains, locus YLR418C, strain cdc73, active compounds read low
[54] = S. cerevisiae deletion strains, locus YML016C, strain PPZ1, active compounds read low
[55] = S. cerevisiae deletion strains, locus YML032C, strain rad52, active compounds read low
[56] = S. cerevisiae deletion strains, locus YML124C, strain tub3, active compounds read low
[57] = S. cerevisiae deletion strains, locus YMR078C, strain ctf18, active compounds read low
[58] = S. cerevisiae deletion strains, locus YMR223W, strain ubp8, active compounds read low
[59] = S. cerevisiae deletion strains, locus YMR307W, strain GAS1, active compounds read low
[60] = S. cerevisiae deletion strains, locus YNL067W, strain RPL9B, active compounds read low
[61] = S. cerevisiae deletion strains, locus YNL233W, strain BNI4, active compounds read low
[62] = S. cerevisiae deletion strains, locus YNL250W, strain rad50, active compounds read low
[63] = S. cerevisiae deletion strains, locus YNL271C, strain bni1, active compounds read low
[64] = S. cerevisiae deletion strains, locus YNL298W, strain CLA4, active compounds read low
[65] = S. cerevisiae deletion strains, locus YNL307C, strain MCK1, active compounds read low
[66] = S. cerevisiae deletion strains, locus YNR052C, strain pop2, active compounds read low
[67] = S. cerevisiae deletion strains, locus YOL006C, strain TOP1, active compounds read low
[68] = S. cerevisiae deletion strains, locus YOL012C, strain htz1
[69] = S. cerevisiae deletion strains, locus YOL147C, strain pex11, active compounds read low
[70] = S. cerevisiae deletion strains, locus YOR061W, strain CKA2, active compounds read low
[71] = S. cerevisiae deletion strains, locus YOR069W, strain VPS5, active compounds read low
[72] = S. cerevisiae deletion strains, locus YOR136W, strain idh2, active compounds read low
[73] = S. cerevisiae deletion strains, locus YOR144C, strain elg1, active compounds read low
[74] = S. cerevisiae deletion strains, locus YOR184W, strain ser1, active compounds read low
[75] = S. cerevisiae deletion strains, locus YOR316C, strain cot1, active compounds read low
[76] = S. cerevisiae deletion strains, locus YPL241C, strain CIN2, active compounds read low
[77] = S. cerevisiae deletion strains, locus YPR119W, strain clb2, active compounds read low
[78] = S. cerevisiae deletion strains, locus YPR141C, strain kar3, active compounds read low
[79] = S. cerevisiae deletion strains, locus YPR163C, strain tif3, active compounds read low
[80] = S. cerevisiae deletion strains, locus YPR167C, strain met16, active compounds read low
[81] = S. cerevisiae deletion strains, strain wtn01, active compounds read low

Measured: normalized growth

CC(=O)c1c(O)c(C)c(O)c2c1oc1c(C(C)=O)c(O)c(C)c(O)c12
inactive: [1] 1 | [2] 0.991 | [3] 0.981 | [4] 0.961 | [5] 0.942 | [6] 0.963 | [7] 0.98 | [8] 0.981 | [9] 0.934 | [11] 0.988 | [12] 0.979 | [13] 0.934 | [14] 0.966 | [16] 0.98 | [17] 0.976 | [18] 0.973 | [19] 0.963 | [20] 0.987 | [21] 0.993 | [22] 0.973 | S. cerevisiae deletion strains, locus YGR078C, strain PAC10, active compounds read low 0.943 | [23] 0.954 | S. cerevisiae deletion strains, locus YGR229C, strain SMI1, active compounds read low 0.901 | [24] 0.906 | [25] 0.961 | [26] 0.953 | [27] 0.978 | [28] 0.975 | [29] 0.938 | [30] 0.924 | [31] 0.942 | [32] 0.983 | [33] 0.952 | [34] 0.909 | [35] 0.977 | [36] 0.968 | [37] 0.944 | [38] 0.926 | S. cerevisiae deletion strains, locus YJR075W, strain HOC1, active compounds read low 0.974 | [39] 0.944 | [40] 0.995 | [41] 0.982 | [42] 0.982 | [43] 0.988 | [45] 0.722 | [46] 0.966 | [47] 0.979 | [48] 0.827 | [49] 0.906 | [50] 0.983 | [51] 0.882 | [52] 0.979 | [53] 0.9 | [54] 0.975 | [56] 0.964 | [57] 0.966 | [58] 0.921 | S. cerevisiae deletion strains, locus YMR263W, strain SAP30, active compounds read low 0.957 | [59] 0.901 | [60] 0.961 | S. cerevisiae deletion strains, locus YNL128W, strain TEP1, active compounds read low 0.972 | S. cerevisiae deletion strains, locus YNL153C, strain GIM3, active compounds read low 0.986 | [61] 0.943 | [62] 0.977 | [63] 0.985 | [64] 0.958 | [65] 0.941 | S. cerevisiae deletion strains, locus YNL322C, strain KRE1, active compounds read low 0.989 | [67] 0.921 | [68] 0.749 | [69] 0.958 | [70] 0.963 | [71] 0.988 | [72] 0.967 | [73] 0.971 | [74] 0.88 | [75] 0.972 | S. cerevisiae deletion strains, locus YPL055C, strain LGE1, active compounds read low 0.95 | [76] 0.962 | [77] 0.971 | [78] 0.985 | [79] 0.98 | [80] 0.974 | [81] 0.932 | S. cerevisiae strains, strain wild type, active compounds read low 0.954
active: [10] 0.918 | [15] 0.91 | [44] 0.638 | [55] 0.891 | [66] 0.852

Cc1c(O)c(C(=O)CC(C)C)c2oc3c(C(=O)CC(C)C)c(O)c(C)c(O)c3c2c1O
inactive: [1] 1.01 | [2] 0.943 | [3] 0.993 | [4] 1.01 | [5] 0.994 | [6] 0.978 | [7] 1 | [8] 0.991 | S. cerevisiae deletion strains, locus YDL185W, strain tfp1, active compounds read low 1 | [9] 0.987 | [10] 0.972 | [11] 1.01 | [12] 1 | [13] 0.997 | [14] 0.985 | [15] 0.978 | [16] 1.01 | [17] 0.995 | [18] 0.995 | [19] 0.996 | [20] 0.985 | [21] 0.989 | [22] 0.994 | [23] 0.996 | [24] 0.918 | [25] 1 | [26] 0.987 | [27] 0.986 | [28] 1 | [29] 0.983 | [30] 1 | [31] 0.983 | [32] 0.995 | [33] 0.993 | [34] 0.994 | [35] 1 | [36] 0.994 | [37] 1 | [38] 0.958 | [39] 0.977 | [40] 1 | [41] 1.01 | [42] 1.01 | [43] 1 | [44] 0.935 | [45] 0.787 | [46] 1 | [47] 0.982 | [48] 0.811 | [49] 0.985 | [50] 1 | [51] 0.978 | [52] 0.999 | [53] 0.92 | [54] 1.01 | [55] 0.999 | [56] 0.99 | [57] 1 | [58] 0.996 | [59] 0.827 | [60] 1.01 | [61] 0.968 | [62] 1.01 | [63] 1 | [64] 1 | [65] 0.994 | [66] 1.01 | [67] 0.977 | [68] 0.768 | [69] 0.987 | [70] 1 | [71] 1.01 | [72] 0.99 | [73] 0.996 | [74] 0.974 | [75] 0.986 | [76] 1 | [77] 0.989 | [78] 0.991 | [79] 0.99 | [80] 1 | [81] 0.975
